Assay outcomes (PubChem)
TEAD-YAP inh: TEAD-YAP interaction inhibition. HEK-TIYL cells, TEAD-Gal4/YAP UAS-luciferase luminescence. 640,000 tested, 1.4% active. inhibition, % at 9.12 µM; in the data active = inhibition above about 32%;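 also: 0% = median of test compound wells and 100% = reference inhibitor wells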
FBW7 act: activators of human E3 ligase FBW7 | 650,000 tested, 0.13% active | AlphaScreen FBW7–phospho-cyclin E peptide binding, activator screen | Q969H0 | normalized activity (activation), % at 26.1 µM | AID 1259310; in the data active = normalized activity above about 1.9%;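 also: purified mutant Fbw7 with reduced substrate affinity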
GPR151 ag: human GPR151 activation. Q8TDV0. 650,000 tested, 1% active. PathHunter beta-arrestin GPR151 cells, luminescence. AID 1508602. activation, % at 11.2 µM; in the data active = activation above about 4.9%;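 also: 0% = median of compound wells and 100% = cells with positive control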
MITF primary: human MITF inhibition, primary screen. 650,000 tested, 0.91% active. inhibition, % at 2.6 µM. AlphaScreen MITF homodimerization, bead proximity signal. O75030. AID 1259374; in the data active = inhibition above about 50%;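 also: 0% = vehicle wells with protein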
GPR151 conf act: confirmation of human GPR151 activators; shares compounds with GPR151 ag; GPR151 PathHunter beta-arrestin cells, luminescence, 90 min; % of EA-reagent control over plate median; activation, % at 11.2 µM; 6,700 tested, under 10 active; AID 1508609;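 active = mean percent activation across replicates above the confirmation screen cutoff of 4.91%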
GPR119 ag: GPR119 activation, counter-screen for GPR151 activators; shares compounds with GPR151 ag; GPR119 PathHunter beta-arrestin cells, luminescence, 90 min; 0 = compound-well median, 100 = enzyme-acceptor control; activation, % at 11.2 µM; 6,700 tested, 0.3% active;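 active = mean percent activation in the counterscreen above 29.09%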;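 also: counterscreen on off-target GPR119 to flag nonselective hits from the GPR151 activator screen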
Target sequence (Q8TDV5 whole entry, looked up): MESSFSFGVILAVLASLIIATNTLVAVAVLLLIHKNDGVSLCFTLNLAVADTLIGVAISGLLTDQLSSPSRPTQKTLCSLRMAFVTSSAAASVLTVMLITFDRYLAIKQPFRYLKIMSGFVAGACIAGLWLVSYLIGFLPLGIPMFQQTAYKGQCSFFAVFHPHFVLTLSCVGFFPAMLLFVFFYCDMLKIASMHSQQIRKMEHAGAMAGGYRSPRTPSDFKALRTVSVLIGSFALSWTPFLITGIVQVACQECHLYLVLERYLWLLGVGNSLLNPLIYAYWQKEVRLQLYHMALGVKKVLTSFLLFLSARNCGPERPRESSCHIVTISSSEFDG
The depositor's hits bear a star; . = no result shown. An excerpt weighted towards active compounds, which were near 3.4% of everything screened.

SMILES	TEAD-YAP inh	FBW7 act	GPR151 ag	MITF primary	GPR151 conf act	GPR119 ag
O=C(NCc1ccccn1)c1cccc(OC2CCN(C3CCSCC3)CC2)c1	5	0	8.7*	1	0	6
COc1ccc(C(C)=O)cc1CSc1nc2ccccc2c(=O)n1NC(=O)c1ccccc1	-15	0	-1	7	.	.
CCOC(=O)c1ccccc1NC(=O)C1CCN(c2ccc(-c3cccs3)nn2)CC1	3	0	0	8	.	.
CC(=O)NCc1ccc(-c2csc(N)n2)cc1	13	0	2	-5	.	.
CCc1ccc(OCC(=O)NCc2ccccc2OC)cc1	3	0	5.1*	8	-1	-5
O=C(Cc1c(O)c2ccccc2[nH]c1=O)NCCO	3	0	1	-2	.	.
NC(=O)c1cc2cc(Cl)ccc2oc1=Nc1ccccc1	7	0	5.8*	6	0	-3
COc1cccc(NC(=S)Nc2ccccc2OC)c1	-8	0	13*	16	1	-1
CCC(C)NC(=O)c1cc(-c2cccs2)on1 (centres undefined)	-63	0	2	-1	.	.
COc1ccc(CNC(=O)Nc2ccc(F)cc2)cc1	-24	0	1	6	.	.
C[n+]1ccccc1/C=C1\Sc2ccccc2N1CCO	13	0	0	6	.	.
Cc1n[nH]c(C)c1CCC(=O)N/N=C/c1ccc(Cl)cc1	0	0	6.0*	13	0	4
OCCNc1nc(Nc2ccncn2)nc2c1ncn2-c1ccccc1	3	0	0	9	.	.
Cn1c(=O)c(=O)n(C)c2cc(S(=O)(=O)N3CCN(C(=O)c4ccco4)CC3)ccc21	1	0	15*	6	1	-2
Cc1ccc(C)n1CCN1CCN(S(=O)(=O)c2ccccc2)CC1	5	0	5.1*	-34	0	-3
CC(C)n1cnc2c(NCCCN3CCCC3=O)nc(N3CCN(Cc4ccc5c(c4)OCO5)CC3)nc21	-9	0	2	-5	.	.
CC(=O)c1ccc2ccccc2c1OC(=O)c1ccc(Br)o1	3	0	6.3*	0	-1	-15
CCOc1cccc2nc(NC(=O)c3ccc(Oc4ccccc4)cc3)sc12	-8	0	0	-5	.	.
COc1ccc2oc(=O)c(N(C)S(=O)(=O)c3ccc(C)cc3)cc2c1	2	0	5.1*	15	-1	-2
COc1ccc(OC(=O)COc2ccccc2Cl)cc1	-9	0	7.8*	-15	0	8
CSc1ncc(CN2CCN(C3CCCC3)C(CCO)C2)cn1 (centres undefined)	3	0	9.7*	-1	0	0
COc1cccc(Nc2cc(N3CCCCC3)c3noc4c3c2C(=O)c2ccccc2-4)c1	0	-1	-2	41	.	.
CCc1nnc(NC(=O)c2sc3nc4c(cc3c2N)CCC4)s1	-76	0	-1	1	.	.
CCCCCc1ccc(OCCOCCn2c[n+](C)c3ccccc32)c(CCCCC)c1	52*	0	4.9*	-1	0	-1
Cc1ccc(NC(=O)c2cccs2)cc1NC(=O)c1cnccn1	5	0	5.9*	5	0	4
COc1cc(OC)cc(-c2nc(=S)[nH][nH]2)c1	11	0	6.8*	-6	1	10
CC(C)CC(NC(=O)c1ccccc1)C(=O)OCc1ccccc1 (centres undefined)	4	0	5.6*	15	-1	-4
c1cc(Nc2ccc3nc[nH]c3c2)cc(Nc2ccc(N3CCOCC3)cc2)n1	1	0	1	24	.	.
CC(C)c1ccc(NC(=O)c2cc(S(=O)(=O)N3CCc4ccccc43)ccc2F)cc1	-11	0	7.4*	0	-1	-11
Cc1nc(NCCC2=CCCCC2)c2c3c(sc2n1)CCC3	4	0	-1	-6	.	.
